Our source for the binding signal values is paper PMC3218832.

Among the targets are RELARELA (p65 homodimer) (Homo sapiens, UniProt Q04206 1-307); p50p50 homodimer (Homo sapiens, UniProt P19838 7-356); RELB subunit;p50 subunit (Homo sapiens;Homo sapiens, UniProt Q01201;P19838 120-401;7-356).
Experiment in all cases: protein binding microarray; high values mean tight binding
Conditions in all cases: dsDNA, one strand shown

The target in a further test is T1, p52p52 homodimer (Homo sapiens, UniProt Q00653 4-332).
T1 sequence: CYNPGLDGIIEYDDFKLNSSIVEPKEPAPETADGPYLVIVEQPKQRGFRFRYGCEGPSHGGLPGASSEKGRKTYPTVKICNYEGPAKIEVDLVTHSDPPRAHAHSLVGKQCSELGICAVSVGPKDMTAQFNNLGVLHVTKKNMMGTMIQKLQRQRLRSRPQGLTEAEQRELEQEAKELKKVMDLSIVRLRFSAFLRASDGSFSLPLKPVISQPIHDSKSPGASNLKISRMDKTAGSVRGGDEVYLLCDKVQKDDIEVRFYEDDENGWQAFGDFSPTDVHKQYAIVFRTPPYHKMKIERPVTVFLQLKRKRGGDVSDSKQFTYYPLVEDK

Test [1] deals with RELA (p65) subunit of heterodimer;p50 subunit (Homo sapiens;Homo sapiens, UniProt Q04206;P19838 1-307;7-356).
Test [2] addresses RELA (p65) subunit of heterodimer;p52 subunit (Homo sapiens;Homo sapiens, UniProt Q04206;Q00653 1-307;4-332).
A further test addresses T2, RELB subunit;p52 subunit (Homo sapiens;Homo sapiens, UniProt Q01201;Q00653 120-401;4-332).
T2 sequence 1: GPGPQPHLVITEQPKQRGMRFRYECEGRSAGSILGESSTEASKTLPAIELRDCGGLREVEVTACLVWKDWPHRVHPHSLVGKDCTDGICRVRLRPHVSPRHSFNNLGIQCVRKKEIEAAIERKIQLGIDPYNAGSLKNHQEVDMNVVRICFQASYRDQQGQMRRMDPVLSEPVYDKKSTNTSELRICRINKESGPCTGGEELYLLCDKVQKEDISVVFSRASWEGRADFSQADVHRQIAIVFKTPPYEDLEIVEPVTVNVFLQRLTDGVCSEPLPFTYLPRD
T2 sequence 2: T1 sequence

Test [3] has as its target C-Rel subunit;p50 subunit (Homo sapiens;Homo sapiens, UniProt Q04864;P19838 1-285;7-356).
Test [4] has as its target T3, C-Rel subunit;p52 subunit (Homo sapiens;Homo sapiens, UniProt Q04864;Q00653 1-285;4-332).
T3 sequence 1: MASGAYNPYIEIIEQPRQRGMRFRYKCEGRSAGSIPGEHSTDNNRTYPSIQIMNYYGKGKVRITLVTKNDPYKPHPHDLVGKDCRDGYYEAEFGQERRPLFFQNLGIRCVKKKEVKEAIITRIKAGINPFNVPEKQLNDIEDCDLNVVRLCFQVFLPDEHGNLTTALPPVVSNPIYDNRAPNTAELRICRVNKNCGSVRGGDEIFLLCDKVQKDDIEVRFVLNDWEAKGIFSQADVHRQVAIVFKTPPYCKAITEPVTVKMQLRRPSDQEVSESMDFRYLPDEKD
T3 sequence 2: T1 sequence

Chain of p50p50 homodimer (P19838 7-356): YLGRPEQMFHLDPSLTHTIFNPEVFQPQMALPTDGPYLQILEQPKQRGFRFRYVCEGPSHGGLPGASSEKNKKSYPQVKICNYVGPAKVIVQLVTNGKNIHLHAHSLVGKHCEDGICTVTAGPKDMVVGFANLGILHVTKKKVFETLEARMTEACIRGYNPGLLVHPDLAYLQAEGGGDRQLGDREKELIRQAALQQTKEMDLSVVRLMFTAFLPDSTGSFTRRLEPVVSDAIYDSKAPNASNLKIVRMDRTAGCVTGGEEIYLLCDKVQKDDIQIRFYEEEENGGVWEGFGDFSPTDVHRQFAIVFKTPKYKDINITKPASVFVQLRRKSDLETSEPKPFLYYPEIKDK
Chain of RELA (p65) subunit of heterodimer;p50 subunit (Q04206 1-307, chain 1 of 2): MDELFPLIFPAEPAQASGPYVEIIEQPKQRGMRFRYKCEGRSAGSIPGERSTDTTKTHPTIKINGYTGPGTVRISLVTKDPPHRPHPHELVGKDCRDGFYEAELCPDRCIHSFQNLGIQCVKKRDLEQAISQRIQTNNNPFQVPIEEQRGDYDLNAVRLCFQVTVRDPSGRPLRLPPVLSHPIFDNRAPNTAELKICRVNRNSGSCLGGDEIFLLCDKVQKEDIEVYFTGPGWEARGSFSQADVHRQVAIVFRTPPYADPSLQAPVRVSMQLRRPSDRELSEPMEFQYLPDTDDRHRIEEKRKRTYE
Chain of RELA (p65) subunit of heterodimer;p50 subunit (P19838 7-356, chain 2 of 2): as the sequence (P19838 7-356) above
Chain of RELARELA (p65 homodimer) (Q04206 1-307): as the sequence (Q04206 1-307, chain 1 of 2) above

Take GAAGAAATCCC: the binding signal with RELARELA (p65 homodimer) is 1.23 z-score; in the test with p50p50 homodimer, 0.872 z-score; in the test with p52p52 homodimer, 0.93 z-score; in [1], 0.96 z-score; in [2] it was 0.759 z-score; with RELB subunit;p50 subunit it was 0.876 z-score. The binding signal came out at 0.618 z-score with RELB subunit;p52 subunit, 0.892 z-score in [3] and 0.641 z-score in [4].

On to CAGATAGCCCT, for which the binding signal in the test with RELARELA (p65 homodimer) is -0.575 z-score; with p50p50 homodimer it was -1.02 z-score; with p52p52 homodimer, -0.544 z-score; in test [1], -0.662 z-score; in test [2], -0.763 z-score; with RELB subunit;p50 subunit it was -0.804 z-score. Besides, the binding signal with RELB subunit;p52 subunit was -0.675 z-score; in [3], -1.23 z-score; in test [4], -0.828 z-score.

For AGATGAATCCT, the binding signal is -0.706 z-score with RELARELA (p65 homodimer); -1.32 z-score in the test with p50p50 homodimer; -0.542 z-score with p52p52 homodimer; -1 z-score in test [1]; -0.972 z-score in test [2]; -1.28 z-score in the test with RELB subunit;p50 subunit. Besides, the binding signal with RELB subunit;p52 subunit was -1.16 z-score; in test [3], -1.39 z-score; in [4], -0.907 z-score.

Turning to CGATTTCCCCT, the binding signal in the test with RELARELA (p65 homodimer) is 1.73 z-score; with p50p50 homodimer, 1.66 z-score; with p52p52 homodimer it was 2.21 z-score; in test [1] it was 2.26 z-score; in test [2], 1.96 z-score; in the test with RELB subunit;p50 subunit it was 2.39 z-score. The binding signal with RELB subunit;p52 subunit was found to be 2.23 z-score; in test [3], 1.83 z-score; in [4] it was 1.81 z-score.

Take CGAAGCATCCT: the binding signal with RELARELA (p65 homodimer) is -1.05 z-score; with p50p50 homodimer it was -3.51 z-score; in the test with p52p52 homodimer, -0.775 z-score; in test [1], -1.25 z-score; in [2] it was -1.09 z-score; with RELB subunit;p50 subunit, -1.1 z-score. Besides, the binding signal was -1.02 z-score with RELB subunit;p52 subunit, -1.65 z-score in test [3] and -1 z-score in [4].

For CGAGGTGCCCT, the binding signal in the test with RELARELA (p65 homodimer) is -0.746 z-score; with p50p50 homodimer, -1.52 z-score; with p52p52 homodimer, -0.61 z-score; in [1], -0.798 z-score; in test [2], -0.84 z-score; in the test with RELB subunit;p50 subunit, -0.973 z-score. Besides, the binding signal was -0.87 z-score with RELB subunit;p52 subunit, -1.16 z-score in test [3] and -0.789 z-score in [4].

In the case of AAAATAGTCCT, the binding signal with RELARELA (p65 homodimer) is -0.023 z-score; with p50p50 homodimer it was -0.728 z-score; with p52p52 homodimer, -0.497 z-score; in test [1], -0.709 z-score; in [2], -0.767 z-score; in the test with RELB subunit;p50 subunit it was -0.806 z-score. Besides, the values for the binding signal (in the test with RELB subunit;p52 subunit; in test [3]; in test [4]) were -0.856 z-score, -0.761 z-score and -0.606 z-score, respectively.

For the sequence GAGTAAGCCCC, the binding signal in the test with RELARELA (p65 homodimer) is -0.458 z-score; with p50p50 homodimer it was 0.604 z-score; in the test with p52p52 homodimer, 0.178 z-score; in test [1], 0.392 z-score; in [2], 0.155 z-score; with RELB subunit;p50 subunit, 0.171 z-score. Further, the binding signal with RELB subunit;p52 subunit came to 0.116 z-score; in [3], 0.263 z-score; in test [4], 0.236 z-score.

In the case of GGAAACTCCCC, the binding signal worked out at 3.23 z-score with RELARELA (p65 homodimer); 1.08 z-score with p50p50 homodimer; 2.01 z-score with p52p52 homodimer; 2.39 z-score in test [1]; 2.23 z-score in test [2]; 1.32 z-score in the test with RELB subunit;p50 subunit. Moreover, the binding signal came out at 2.1 z-score with RELB subunit;p52 subunit, 2.15 z-score in test [3] and 2.63 z-score in test [4].

As to AGATGTTTCCC, the binding signal with RELARELA (p65 homodimer) is 1.63 z-score; with p50p50 homodimer, 0.332 z-score; in the test with p52p52 homodimer, 0.359 z-score; in test [1], 0.89 z-score; in test [2], 0.674 z-score; in the test with RELB subunit;p50 subunit it was 0.348 z-score. For the same sequence, the binding signal was found to be 0.51 z-score with RELB subunit;p52 subunit, 1.05 z-score in [3] and 0.783 z-score in [4].

Turning to CAAGGTACCCT, the binding signal is -0.567 z-score with RELARELA (p65 homodimer); -0.267 z-score with p50p50 homodimer; -0.0886 z-score in the test with p52p52 homodimer; -0.499 z-score in test [1]; -0.317 z-score in test [2]; -0.0446 z-score with RELB subunit;p50 subunit. The binding signal in the test with RELB subunit;p52 subunit is -0.391 z-score; in [3], -0.833 z-score; in [4], -0.57 z-score.

With GAAGAATCCCC, the binding signal was 1.11 z-score in the test with RELARELA (p65 homodimer); 1.36 z-score with p50p50 homodimer; 2.18 z-score with p52p52 homodimer; 2.18 z-score in [1]; 1.83 z-score in test [2]; 2.29 z-score with RELB subunit;p50 subunit. Also, the binding signal in the test with RELB subunit;p52 subunit is 1.85 z-score; in [3], 1.56 z-score; in test [4], 1.53 z-score.

As for CGGTTCCCCCC, the binding signal with RELARELA (p65 homodimer) was 0.357 z-score; with p50p50 homodimer, 1.52 z-score; with p52p52 homodimer, 1.57 z-score; in test [1], 2.24 z-score; in test [2] it was 1.89 z-score; in the test with RELB subunit;p50 subunit, 2.3 z-score. The binding signal turned out to be 2.23 z-score with RELB subunit;p52 subunit, 1.85 z-score in test [3] and 1.73 z-score in test [4].

For the sequence GGGAAGCTCCC, the binding signal in the test with RELARELA (p65 homodimer) amounted to 1.42 z-score; with p50p50 homodimer, 0.219 z-score; with p52p52 homodimer it was 1.52 z-score; in test [1], 1.07 z-score; in [2], 1.16 z-score; with RELB subunit;p50 subunit it was 0.839 z-score. For the same sequence, the binding signal was 0.35 z-score with RELB subunit;p52 subunit, 0.354 z-score in test [3] and 0.716 z-score in test [4].

As to GGGTTGACCCT, the binding signal is -0.0795 z-score with RELARELA (p65 homodimer); -0.785 z-score in the test with p50p50 homodimer; -0.387 z-score with p52p52 homodimer; -0.407 z-score in test [1]; -0.336 z-score in test [2]; -0.554 z-score with RELB subunit;p50 subunit. The binding signal was -0.73 z-score in the test with RELB subunit;p52 subunit, -0.769 z-score in test [3] and -0.115 z-score in [4].
